In PubChem BioAssay (NCI):
The panel holds about 79,000 compounds, 15% with a hit somewhere; the sample as a whole holds those more often. Unmarked numbers belong to inactive results. Activity calls are given as the source filed them. No stated cut-off is given here; in the data, active means growth inhibition above about 70%; inactive means the rest.

Experiments:
[1] = NCI Yeast Anticancer Drug Screen. Data for the rad50 strain (AID 155);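 further: 0% = growth of vehicle-only cultures of the same strain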; conditions: S. cerevisiae rad50 strain growth inhibition; at 50.0 µM; hits give high values
Method in brief: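 Relative growth inhibition (compound vs vehicle) was measured in yeast with a defined repair-gene alteration.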

[2] = NCI Yeast Anticancer Drug Screen. Data for the mec2-1 strain (AID 157); conditions: S. cerevisiae mec2-1 strain, at 50.0 µM, hits give high values
Method in brief: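 Yeast mec2-1 mutant treated with compound. Readout: growth inhibition vs vehicle controls.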

[3] = NCI Yeast Anticancer Drug Screen. Data for the sgs1 mgt1 strain (AID 161);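 further: 0% = growth of cultures given vehicle only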; conditions: S. cerevisiae sgs1 mgt1 strain, at 50.0 µM, hits give high values
Method in brief: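 Genetically altered yeast, compound exposure, growth inhibition relative to vehicle.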

[4] = NCI Yeast Anticancer Drug Screen. Data for the cln2 rad14 strain (AID 165);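 further: 0% = growth equal to vehicle treated cultures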; conditions: S. cerevisiae cln2 rad14 strain, at 50.0 µM, hits give high values
Method in brief: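 cln2 rad14 yeast strain; compound exposure; growth inhibition read vs vehicle controls.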

[5] = NCI Yeast Anticancer Drug Screen. Data for the bub3 strain (AID 167); conditions: S. cerevisiae bub3 mutant strain, at 50.0 µM, hits give high values
Method in brief: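 Screening used yeast with an engineered genetic alteration affecting cell cycle control. Compound-exposed cultures were compared with vehicle cultures, and reduced growth was taken as inhibition.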

[6] = NCI Yeast Anticancer Drug Screen. Data for the mlh1 rad18 strain (AID 175); conditions: S. cerevisiae mlh1 rad18 strain growth inhibition; at 50.0 µM; hits give high values
Method in brief: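 Yeast w/ defined DNA-repair lesions; compound exposure; growth vs vehicle controls → % inhibition.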

Structure (SMILES) | growth inhibition [1] [%] | growth inhibition [2] | growth inhibition [3] | growth inhibition [4] | growth inhibition [5] | growth inhibition [6]
CC(=O)[C@H]1CC[C@H]2[C@@H]3CC=C4C=CCC[C@]4(C)[C@H]3CC[C@]12C | -6.3 | 1% | -3.55% | -58.5% | 8.4% | 6.7%
COc1cc([C@H]2CC(=O)C[C@H](c3cc(OC)c(OC)c(OC)c3)C23C(=O)c2ccccc2C3=O)cc(OC)c1OC | -3 | 11.9% | -8.7% | 29.5% | 0.45% | 7%
Cc1ccc2c(c1-c1ccccc1)C(=O)OC2 | -5.4 | -3.05% | 2.15% | 5.35% | 6.25% | -3.3%
CCOC(=O)[C@@]12[C@H](N3C(=O)c4ccccc4C3=O)C(=O)N1CCS2(=O)=O | -1.9 | -5.7% | -29.4% | -22.9% | -1.5% | 6.95%
CCOC(=O)/C(=C\n1c(=O)[nH]c(=O)[nH]c1=S)C(=O)c1ccccc1 | -22.8 | -17.4% | -9.25% | 7.35% | -17.9% | -13.2%
C=CCSc1nc2c(=O)n(C)c(=O)n(C)c2n1C | -11.3 | -3.55% | -6.85% | -27.3% | -6.8% | 7.15%
NC(=O)c1nnc2ccc(F)cc2c1N | -35.2 | -37% | -23.2% | -2.55% | -9.35% | -27.2%
COc1ccc(-c2coc3cc(O)cc(O)c3c2=O)cc1 | 36.6 | 22.6% | 59.4% | 31.7% | 58.4% | 62.9%
c1cc2cc3c4c5c(cc6ccc7cc8cc9c%10c8c8c7c6c5c8c5c%10c(c1C9N1CCOCCOCCOCCOCCOCC1)c2c45)C3 (stereo unspecified) | -15.1 | -2.35% | 3.1% | 17.7% | 3.35% | -9.9%
O=C1C2Cc3ccccc3CN2C(=O)N1CCN1CCCC1 (stereo unspecified) | -19.1 | -33.7% | -12.1% | 4.3% | -22.6% | 8%
O=C(NCc1ccccc1)c1cc(Cl)ccc1O | -20.3 | -7.1% | -7.65% | -37.4% | 0.95% | 5.35%
CNc1ncnc2[nH]ncc12 | 18.4 | -0.85% | 6.25% | -18.2% | -7.05% | 1.35%
CCOC(=O)C(N=Nc1ccccc1)C(=O)c1ccccc1 (stereo unspecified) | 23.4 | -2.75% | 50.7% | -22.1% | 38.8% | 28.5%
Cc1ccc(C(C)C)c(OCC2=NCCN2C)c1 | -7.15 | -3.15% | 3.35% | 0.4% | -16.1% | -10.2%
C=C(Br)CNCC(=C)Br | 2.2 | 7.25% | 5% | 9.65% | 18.2% | -18.6%
Cc1cc(NS(=O)(=O)c2ccc(NC(NC(=O)C(C(F)(F)F)C(F)(F)F)(C(F)(F)F)C(F)(F)F)cc2)no1 | 1.4 | -18.1% | -24.9% | -8.4% | 10.6% | 0.55%
CSc1cnn(-c2ccccc2)[n+]1[O-] | 3.8 | -1.3% | -7.15% | -42.5% | -1.75% | -0.85%
O=C1CSC(c2cccc(Cl)c2)N1N1C(=O)CSC1c1cccc(Cl)c1 (stereo unspecified) | 6.3 | 19.4% | -7.15% | -0.6% | 2.05% | 13.4%
O=C1C2=C(c3ccccc31)C(c1ccccc1Cl)N1C(=O)CCSC1=N2 (stereo unspecified) | 2.9 | 0.4% | 13.9% | 8.85% | 4.65% | -3.45%
CC(C)c1nc2c([nH]1)c(=O)n(C)c(=O)n2C | 30.2 | 6.85% | 26.4% | 18% | 2.8% | 17.9%
O=C(O)c1ccnc(-c2ccc(Cl)cc2)c1 | 5.5 | 5.75% | -1.65% | -17.2% | -16.8% | 9.05%

Structure (SMILES) | growth inhibition [1] [%] | growth inhibition [2] | growth inhibition [3] | growth inhibition [4] | growth inhibition [5] | growth inhibition [6]
Fc1cccc(C2SCc3nc4cc5ccccc5cc4n32)c1 (stereo unspecified) | -21.8 | -1.25% | 8.8% | -0.45% | -19.7% | -9.65%
Cc1cc(Cc2ccc3c(c2)OCO3)ccc1OCC(=O)O | 15.1 | 18.3% | 15.6% | 13.4% | 20.8% | 23.8%
NC(CSCC(=O)O)C(=O)O (stereo unspecified) | -19.8 | -3.85% | 1.15% | -20.6% | 16.1% | -5.9%
O[C@]12c3ccccc3C1CCCCC2N1CCOCC1 (stereo partly specified) | -15.8 | -41% | -61% | -8.45% | -24.1% | -35.4%
C=CC(=O)NC(C)C(=O)O (stereo unspecified) | -4.45 | -2.5% | 0% | -7.05% | -10.9% | -4.15%
COc1cc(Cl)ccc1NC(=O)Oc1ccc(-c2ccccc2)cc1Cl | 65.8 | 99.5% (active) | 99.5% (active) | 99% (active) | 99.2% (active) | 99.4% (active)
N#CNC(=O)c1ccc(Cl)cc1 | -2.8 | -12.5% | -11.1% | -21.4% | -14.4% | -0.4%
Cc1nc(N)c(N=O)c(=O)[nH]1 | 13.2 | 8.75% | 14.2% | 9.5% | 10.9% | 7.35%
CCCCCCCCCCCCCCO | 21.9 | -22.8% | -19.7% | -54.8% | 1.3% | 16.9%
COc1cc(OC)cc(OCc2nc3cc(C(F)(F)F)ccc3nc2-c2ccccc2)c1 | -17.8 | -3.5% | 5.9% | -6.2% | -0.95% | -53.8%
CC1CCCC2(CN=C(Nc3ccccc3)O2)C1 (stereo unspecified) | -13.7 | -8.45% | -7.05% | -75% | -10.1% | -6.15%
CCCCOC(=O)NC(=O)c1cc2cc(I)cc(I)c2oc1=O | 3.45 | 5.8% | -7.75% | -50.2% | -10.6% | 17.6%
CC1=C(C(=O)NCc2ccccc2)C(c2ccccc2C)C(C(=O)NCc2ccccc2)=C(C)N1 | 52.1 | 26% | 31.6% | -10.9% | 36% | 25.4%
CC#CCN(C(C)C)C(C)C | 15.4 | 8.3% | -11.4% | -34.5% | -21.5% | -27.1%
CC(=O)O[C@@H]1[C@H]2[C@@H](OC(=O)c3ccccc3)[C@@H](C)C[C@]2(O)[C@H](OC(C)=O)[C@@]2(C)[C@@H]3C[C@@](C)(OC(C)=O)C[C@@H](OC(C)=O)[C@@]3(OC(C)=O)C[C@@]12C | -7.55 | -7.05% | -3.8% | -32.8% | -6.35% | -50.5%
CCOC(=O)COc1ccc(Cc2ccc3c(c2)OCO3)cc1C | -0.7 | 3.1% | -2.45% | -6.05% | 16.2% | 0.9%
CCOC(=O)C1=CC2CCOC2O1 (stereo unspecified) | -19.8 | -14.8% | 5.85% | -28.7% | -9.5% | 5.5%
c1ccc(Sc2nc(Sc3ccccc3)nc(Sc3ccccc3)n2)cc1 | -23.9 | -16.4% | -15.2% | 17.9% | -20.1% | -31.7%
CCCCOP(=O)(OCCCC)C(c1ccccc1)(c1ccccc1)c1ccccc1 | 48.9 | 42.5% | 49.8% | 42.5% | 5.9% | 59.6%
C[C@H]1O[C@@H](C(C)(C)C)OC(=O)[C@@H]1C(OC(=O)c1ccccc1)c1cccc2ccccc12 (stereo partly specified) | -0.1 | 3.15% | 12.1% | 25.3% | -3.45% | 8%
